± gives the standard deviation.
Columns and labels:
[1] = system: MILI (PIWIL2) piRISC loaded with L1MC piRNA (26 nt); experiment: pre-steady-state target cleavage rate (min^-1); guide: L1MC piRNA 5'p-UAACUAAAUACUAUGCAAGCUGUAGG; higher = faster piRNA-guided slicing of the target
Procedure, shortened: (§1)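 A transcribed, DNA-blocked target RNA library (0.1 nM) and 1 nM active affinity-purified piRISC bearing one synthetic guide were incubated in HEPES–potassium acetate buffer at 33 °C for 0–8 or 0–960 min, either with or without 500 nM GTSF1 partner protein. Uncleaved targets were sequenced, normalised to depth and to weakly complementary targets, and pooled over three trials, with k3 capped at 0.0001 min^-1. The pre-steady-state cleavage rate was derived with a burst-and-steady-state fit.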

[2] = system: EfPiwi piRISC loaded with L1MC piRNA (26 nt); experiment: pre-steady-state target cleavage rate (min^-1); auxiliary factor: 500 nM Ephydatia muelleri Gtsf1; guide: L1MC piRNA 5'p-UAACUAAAUACUAUGCAAGCUGUAGG; MIWI and MILI are mouse PIWI proteins and EfPiwi is from a freshwater sponge; tags in brackets are library labels; higher = faster piRNA-guided slicing of the target
Procedure, shortened: as §1

[3] = auxiliary factor: 500 nM mouse GTSF1
[4] = auxiliary factor: none (no GTSF1)

Row | Sequence | pre-steady-state target cleavage rate [1, 3] | pre-steady-state target cleavage rate [1, 4] | pre-steady-state target cleavage rate [2]
1 | UCCUGGAUCACGAUGCAUAGUAUUUAGUUA | 0.134 ± 0.013 | 0.00516 ± 0.0028 | 0.0115 ± 0.004
2 | UCCUGCUACAGCUUGCAUAGUAUUUAGUUA [g2:g25:cont:t1A] | 0.282 ± 0.019 | 0.0105 ± 0.003 | 0.0357 ± 0.011
3 | UCCUGGAUCAGCUGUGCAUAGUAUUUAGUUA | 0.232 ± 0.017 | 0.0109 ± 0.0034 | 0.0791 ± 0.016
4 | UCCUGGUACAGCUUGCAUAGUAUAAUGUUA | 0.175 ± 0.036 | 0.00565 ± 0.0032 | 0.00312 ± 0.0026
5 | UCCUGCUACAGCUUGCAUAGUAUUUAGUUUA | 0.308 ± 0.018 | 0.0118 ± 0.0032 | 0.0608 ± 0.016
6 | UCCUCCUACAGCUUGCAUAGUAGUUAGUUA | 0.192 ± 0.026 | 0.00325 ± 0.0032 | 0.00786 ± 0.0026
7 | UCCUCCUACAGCUUGCAUAGUCAUUUAGUUA | 0.0182 ± 0.0076 | 0.00422 ± 0.0022 | 0.00268 ± 0.0025
8 | UCCUGCUACAGCUAGCAAAGUAUUUAGUUA | 0.137 ± 0.012 | 0.00463 ± 0.0024 | 0.0328 ± 0.0098
9 | UCCUCCUACAGCUUGCAUAGUACUUAGUUA | 0.277 ± 0.018 | 0.00759 ± 0.002 | 0.013 ± 0.0053
10 | UCCUGGAACAGCUUUCAUAGUAUUUAGUUA | 0.197 ± 0.021 | 0.00688 ± 0.0024 | 0.00631 ± 0.0025
11 | UCCUGCUACAGCUUGCAAAGUAAUUAGUUA | 0.124 ± 0.018 | 0.00266 ± 0.0025 | 0.00362 ± 0.0019
12 | UCCUGGUCCAGCUUGCAUAGUAUUUAGUUA | 0.232 ± 0.02 | 0.0129 ± 0.0037 | 0.0262 ± 0.007
13 | UCCUGCUACAGCAUGCAUAGUAUAUAGUUA | 0.284 ± 0.03 | 0.0054 ± 0.0024 | 0.00599 ± 0.0029
14 | UCCUGCUACUGCUUGCAUAGUAUUAAGUUA | 0.151 ± 0.02 | 0.00322 ± 0.0028 | 0.00584 ± 0.0021
15 | UCCUCCUAGAGGUUGCAUAGUAUUUAGUUA | 0.205 ± 0.011 | 0.00716 ± 0.0022 | 0.0153 ± 0.0029
16 | UCCUCCUACAGCUUGCUUAGUAUUUUGUUA | 0.133 ± 0.016 | 0.0026 ± 0.0026 | 0.00532 ± 0.0028
17 | UCCUGGAUGUCCUUGCUUAGUAUUUAGUUA | 0.0537 ± 0.0095 | 0.00574 ± 0.0022 | 0.00568 ± 0.0037

— the supplement of paper PMC10338343
